Results on five molecules are retold here after PubChem BioAssay.

Experiment [1] can be described thus: Wnt pathway potentiators raising nuclear beta-catenin – imaging, WNT3A-conditioned medium, mouse C2C12, NPC library, primary screen (AID 1117326; in the data active = nuclear beta-catenin stimulation mostly above about 4.2%, no sharp cut-off; inactive = mostly below about 10%). To be noted: stronger effect = higher value.
Experiment [2] can be described thus: stimulators of insulin release from INS-1E, primary screen, cell-based, 5 mM glucose, NPC library (AID 1117329;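 active = compound raises insulin release from rat beta cells at 5 mM glucose, no numeric limit stated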). To be noted: rat INS-1E insulin secretion, at 10 µM, stronger effect = higher value.
Experiment [3] is described as follows: growth inhibition of GSK3B-pretreated HCT116 cells – cell-based, CellTiter-Glo, 0.2 to 20 µM (AID 1117336;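 active = compounds lowering colon cancer cell viability after pretreatment blocking the GSK3B kinase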). The settings on record: HCT116 viability after GSK3B inhibitor, at 20 µM, stronger effect = higher value.
The nature of experiment [4]: inhibition of endothelial tube formation, primary screen, imaging, VEGF stimulated, CD31 staining, tube area, NPC library (AID 1117340;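 active = compound that reduces growth-factor-driven endothelial tube area in a mixed cell culture, no cutoff stated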). To be noted: VEGF-stimulated ADSC/ECFC co-culture, at 10 µM, stronger effect = higher value.
Experiment [5] is described as follows: GLP1 release stimulators, primary, NCI-H716, NPC library (AID 1117341;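 active = compound raises GLP1 secretion from the human gut endocrine cells, with no numeric limit stated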). The settings on record: NCI-H716 cells, at 10 µM, stronger effect = higher value.
Experiment [6] can be described thus: HCT116 colon cancer cell growth inhibition, primary screen, CellTiter-Glo luminescence, NPC library (AID 1117342;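 active = compounds that lower survival of HCT116 colon cancer cells in the luminescence readout, no numeric limit stated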). The settings on record: at 20 µM (top of the series).
A short description of experiment [7]: reduced SW480 viability measured with CellTiter-Glo, NPC library, primary (AID 1117343). To be noted: CellTiter-Glo luminescence; at 20 µM (top of the series) unless noted.
Experiment [8] in a line: NPC library primary testing for decreased DLD-1 cell viability via CellTiter-Glo (AID 1117346;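 active = compounds that lower survival of DLD-1 colon cancer cells in the luminescence readout, no cutoff given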). The settings on record: DLD-1 viability, CellTiter-Glo luminescence; at 20 µM (top of the series).
Experiment [9] can be described thus: EMT-state selective cytotoxicity in co-culture – imaging, PC-3E GFP, TEM4-18 mCherry, primary screen (AID 1345086;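 active = compounds killing one labelled cell type while sparing the other, by normalised counts and ratio limits, not self-fluorescent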;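 for all read-outs here: cells exposed to compound for 72 h before imaging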;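 for red/green cell ratio (normalised): normalised mesenchymal count divided by normalised epithelial count so high means epithelial killing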). The settings on record: PC-3E GFP / TEM4-18 mCherry co-culture, imaging cell counts, at 1 µM; for red/green cell ratio (normalised): actives lie on both sides, counts scaled to control wells, 1 = unselective.
Experiment [10] can be described thus: viability loss with induced miR-34 in A549 – imaging, A549 dox-inducible miR-34, nuclei and caspase counts, primary screen (AID 1347080;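 active = compounds whose cell count with miR-34 switched on is under 0.7 times the count with it off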). To be noted: A549 miR-34 inducible, Hoechst nuclei count, 48 h.
The target in experiment [11] is NAD(+) hydrolase SARM1 (Homo sapiens) (UniProt Q6SZW1). The experiment is described as follows: blocking NAD cleavage by SARM1 SAM-TIR – cell lysate, NAD-Glo luminescence (AID 1508614;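 active = compound whose remaining NAD level is above about 45 nM, limit read from the data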;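 note: higher remaining NAD means stronger inhibition of SARM1 NADase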). To be noted: SAM-TIR HEK293T lysate NADase, at 1 µM, stronger effect = higher value.
Sequence of NAD(+) hydrolase SARM1 (Homo sapiens) (Q6SZW1 whole entry, looked up): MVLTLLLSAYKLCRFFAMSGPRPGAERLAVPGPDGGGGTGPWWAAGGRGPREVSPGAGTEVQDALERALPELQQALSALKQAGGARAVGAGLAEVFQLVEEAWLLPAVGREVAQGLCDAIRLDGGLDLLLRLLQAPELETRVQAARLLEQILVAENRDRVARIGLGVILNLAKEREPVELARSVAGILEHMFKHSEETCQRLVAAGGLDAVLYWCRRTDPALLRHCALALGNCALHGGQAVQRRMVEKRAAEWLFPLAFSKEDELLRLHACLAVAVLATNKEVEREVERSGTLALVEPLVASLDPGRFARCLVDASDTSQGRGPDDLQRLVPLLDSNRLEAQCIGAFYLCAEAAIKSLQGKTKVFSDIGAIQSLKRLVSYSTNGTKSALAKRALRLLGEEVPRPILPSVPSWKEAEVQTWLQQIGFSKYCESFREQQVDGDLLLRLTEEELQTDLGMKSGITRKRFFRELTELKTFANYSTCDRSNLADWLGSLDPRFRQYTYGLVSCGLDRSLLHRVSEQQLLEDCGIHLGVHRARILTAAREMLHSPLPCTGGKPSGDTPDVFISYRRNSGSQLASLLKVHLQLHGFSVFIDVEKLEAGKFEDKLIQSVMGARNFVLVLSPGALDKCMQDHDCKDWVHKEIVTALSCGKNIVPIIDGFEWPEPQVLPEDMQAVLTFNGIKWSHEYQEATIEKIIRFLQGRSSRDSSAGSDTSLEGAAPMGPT
A short description of experiment [12]: compounds altering viability of human ES cells (AID 493140; call rule not given here;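 note: cells exposed to compounds for four days before counting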). To be noted: human embryonic stem cell survival screen; stronger effect = higher value.
Experiment [13] is described as follows: P. berghei load reduction in hepatocytes – cell-based, HepG2, luciferase luminescence, HepG2 viability, primary screen (AID 624349; in the data active = parasite load remaining mostly below about 12%, no sharp cut-off; inactive = mostly above about 10%;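 note: 100% = mean of DMSO negative control wells on the same plate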). To be noted: P. berghei liver stage in HepG2, luciferase luminescence, concentration not given here; parasite load remaining: stronger effect = lower value; viability: measured here: HepG2 viability without parasites.
Experiment [14] is described as follows: MELAS cybrid and Rieske KO viability enhancers – cell-based, MELAS cybrids, Rieske KO mouse fibroblasts, CellTiter-Glo, primary screen (AID 1508586;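 active = mean z-score across replicates of 1.96 or higher in either the MELAS or the Rieske mutant cell line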;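 note: z relative to plate mean and SD of compound and empty wells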). To be noted: low glucose.
The mark [15] stands for this setting: measured here: epithelial PC-3E GFP cell survival.
[16] abbreviates: measured here: mesenchymal TEM4-18 mCherry cell survival.
[17] abbreviates: stronger effect = lower value, cell number ratio, induced over uninduced.
[18] abbreviates: measured here: relative caspase fold change +Dox/-Dox.
Setting [19] is: measured here: total cells with miR-34 induction, stronger effect = lower value.
[20] abbreviates: measured here: total cells without miR-34 induction.
Where [21] appears, read: MELAS cybrid survival, CellTiter-Glo 48 h, stronger effect = higher value.
[22] abbreviates: Rieske KO mouse fibroblast survival, CellTiter-Glo 72 h.

“And” between values parts separate entries of the source, which are not always exact repeats. Equal entries are not always repeated. The source made the active and inactive calls.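 Rule for the calls, unless noted: active = compounds that lower viability of the colon cancer cells in the luminescence readout, with no numeric limit stated; inactive = the rest.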

Consider `CCCCC(CC)COc1ccc(-c2nc(-c3ccc(OC)cc3)nc(-c3ccc(OCC(CC)CCCC)cc3O)n2)c(O)c1` (centres undefined), for which the nuclear beta-catenin stimulation in [1] (at 10 µM) is -1% (inactive); in experiment [1] (stimulation, at 2 µM), 2%. For the same molecule, in experiment [2], the insulin secretion stimulation was 0.7% (inactive). Further, the viability decrease in [3] was 4.7% (inactive). Moreover, the tube area decrease in experiment [4] is 2.9% (inactive). Also, the GLP1 secretion stimulation in experiment [5] is -2.3% (inactive). Besides, the inhibition of viability in experiment [6] was -5.3% (inactive). Also, the viability decrease (inhibition) in experiment [7] is -1.3% (active); in experiment [8], -8.3% (inactive). Besides, the red/green cell ratio (normalised) in experiment [9] is 0.89 (inactive). For the same molecule, the normalised cell number is 1.25 in experiment [9] (setting [15]) and 1.12 in experiment [9] (setting [16]). Also, the fold change in experiment [10] (setting [17]) is 0.959 (inactive); in [10] (setting [18]) it was 0.849. In addition, the figures for the cell count in [10] (setting [19]) and in experiment [10] (setting [20]) were 9430 and 9840, respectively. The remaining NAD in experiment [11] was 10 nM (inactive).

For `Cc1cccc(C)c1NC(=O)CN1CCN(CCCC(c2ccc(F)cc2)c2ccc(F)cc2)CC1`, the survival in [12] was 2.42 (inactive). For the same molecule, in experiment [13], the parasite load remaining was 135% (inactive) and 49% (inactive). The viability in experiment [13] is 101% and 79.5%. Moreover, the nuclear beta-catenin stimulation was 4.7% (inactive) in experiment [1] (at 10 µM) and 1.2% in experiment [1] (stimulation, at 2 µM). Further, the insulin secretion stimulation in [2] was -1.1% (inactive). The viability decrease in [3] was 99.6% (active). In addition, in [4], the tube area decrease is 82.9% (active). The GLP1 secretion stimulation in experiment [5] was -2.6% (inactive). In addition, the inhibition of viability in [6] is 99.7% (active). In addition, the figures for the viability decrease (inhibition) in experiment [7] and in experiment [8] were 97.6% (active) and 102% (active), respectively. Also, the red/green cell ratio (normalised) in experiment [9] was 1.02 (inactive). For the same molecule, the normalised cell number in experiment [9] (setting [15]) was 1.1; in experiment [9] (setting [16]) it was 1.13. Further, the fold change in experiment [10] (setting [17]) is 0.884 (inactive); in experiment [10] (setting [18]) it was 1.28. Moreover, the cell count in experiment [10] (setting [19]) turned out to be 8280; in experiment [10] (setting [20]), 9370. For the same molecule, the z-score in experiment [14] (setting [21]) is 0.335 (inactive); in experiment [14] (setting [22]), 0.284.

For `CCCCCCCCCCCCCCCC[N+](C)(C)CCN(Cc1ccc(OC)cc1)c1ncccn1`, in experiment [12], the survival was 0.417 (inactive). The parasite load remaining in experiment [13] is 24.3% (inactive). Further, the viability in experiment [13] was found to be 77.4%. Besides, the nuclear beta-catenin stimulation was -5.4% (inactive) in [1] (at 10 µM) and 0% in experiment [1] (stimulation, at 2 µM). Besides, the insulin secretion stimulation in experiment [2] is 2.9% (inactive). Besides, in [3], the viability decrease was 100% (active). Also, the tube area decrease in experiment [4] was 110% (active). In addition, the GLP1 secretion stimulation in experiment [5] was 79.6% (active). The inhibition of viability in [6] is 101% (active). For the same molecule, the viability decrease (inhibition) is 120% (active) in experiment [7] and 103% (active) in experiment [8]. Moreover, the red/green cell ratio (normalised) in experiment [9] was 0.95 (inactive). Further, the normalised cell number turned out to be 1.06 in experiment [9] (setting [15]) and 1 in experiment [9] (setting [16]). The fold change in [10] (setting [17]) was 0.797 (inactive); in experiment [10] (setting [18]), 1.23. For the same molecule, the cell count in experiment [10] (setting [19]) was 4700; in [10] (setting [20]), 5900. Besides, the z-score was -2.42 (inactive) in [14] (setting [21]) and 1.31 in experiment [14] (setting [22]). Besides, the remaining NAD in experiment [11] was 10 nM (inactive).

As to `CNC(=O)c1c(I)c(NC(C)=O)c(I)c(C(=O)O)c1I`, the nuclear beta-catenin stimulation in experiment [1] (at 10 µM) is 0.7% (inactive); in experiment [1] (stimulation, at 2 µM), 0.8%. Also, in experiment [2], the insulin secretion stimulation is 0.9% (inactive). The viability decrease in experiment [3] is -4.1% (inactive). Also, the tube area decrease in [4] was 4.3% (inactive). Also, in experiment [5], the GLP1 secretion stimulation was 0.4% (inactive). Further, the inhibition of viability in [6] is 13.4% (inactive). Moreover, the results for the viability decrease (inhibition) in experiment [7] and in experiment [8] were 0.4% (inactive) and -2.95% (inactive), respectively. Moreover, the red/green cell ratio (normalised) in experiment [9] is 0.78 (inactive). The normalised cell number turned out to be 1.25 in experiment [9] (setting [15]) and 0.97 in experiment [9] (setting [16]). Further, the fold change in experiment [10] (setting [17]) is 0.982 (inactive); in experiment [10] (setting [18]), 0.852. For the same molecule, the values for the cell count in experiment [10] (setting [19]) and in [10] (setting [20]) were 9390 and 9560, respectively. Moreover, the remaining NAD in [11] was 10 nM (inactive).

As for `CC(O)C(=O)O` (centres undefined), the nuclear beta-catenin stimulation was 2.5% (inactive) in experiment [1] (at 10 µM) and 3% in experiment [1] (stimulation, at 2 µM). The insulin secretion stimulation in [2] was -0.6% (inactive). In addition, the viability decrease in [3] is -5.3% (inactive). Further, the tube area decrease in [4] was 8.4% (inactive). The GLP1 secretion stimulation in experiment [5] was 3.4% (inactive). In addition, the inhibition of viability in experiment [6] is 2.73% (inactive). Further, the viability decrease (inhibition) is -11.7% (inactive) in [7] and -8.5% (inactive) in experiment [8]. Besides, the red/green cell ratio (normalised) in experiment [9] is 1.08 (inactive). Moreover, the normalised cell number in experiment [9] (setting [15]) worked out at 1.05; in [9] (setting [16]), 1.14. In addition, the fold change in experiment [10] (setting [17]) is 0.885 (inactive); in experiment [10] (setting [18]), 0.852. The cell count came out at 8900 in [10] (setting [19]) and 10100 in experiment [10] (setting [20]). The remaining NAD in experiment [11] was 10 nM (inactive).
